From PubChem BioAssay AID493221 (Johns Hopkins Ion Channel Center, 2011)
In all, about 2,400 compounds went through this assay and about 1,700 (71%) were called active.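 How the source made its calls: active means choline transporter activity left, mean of duplicates at 10 µM, below buffer-only control mean minus 3 SD; inactive means the rest.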 So high a share suggests a set chosen from earlier hits. Only a sample is shown.

Molecular target: High affinity choline transporter 1 (Homo sapiens) (UniProt Q9GZV3)
Test: human choline transporter blockers – cell-based, membrane potential dye, duplicate, confirmation (AID 493221)
Details: CHT-expressing cells, at 10 µM, LV-to-AA substituted CHT, HEK293 cells

High affinity choline transporter 1 (Homo sapiens), sequence (Q9GZV3 whole entry, looked up): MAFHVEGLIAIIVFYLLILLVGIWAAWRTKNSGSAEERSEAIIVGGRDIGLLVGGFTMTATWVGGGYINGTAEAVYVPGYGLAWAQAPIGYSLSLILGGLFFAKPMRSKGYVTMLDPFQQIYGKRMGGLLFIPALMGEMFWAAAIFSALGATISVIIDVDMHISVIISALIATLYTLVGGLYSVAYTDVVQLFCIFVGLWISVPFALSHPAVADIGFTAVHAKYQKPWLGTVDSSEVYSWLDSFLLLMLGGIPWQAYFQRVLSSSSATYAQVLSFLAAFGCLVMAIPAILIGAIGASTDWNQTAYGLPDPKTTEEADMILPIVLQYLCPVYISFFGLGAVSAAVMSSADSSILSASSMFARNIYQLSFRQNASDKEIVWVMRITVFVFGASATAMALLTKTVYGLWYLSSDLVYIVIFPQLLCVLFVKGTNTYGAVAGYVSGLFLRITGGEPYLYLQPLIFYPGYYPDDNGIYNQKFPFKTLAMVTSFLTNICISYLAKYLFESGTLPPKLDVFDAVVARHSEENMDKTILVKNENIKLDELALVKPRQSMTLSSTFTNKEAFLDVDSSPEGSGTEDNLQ

Structure (SMILES)	CHT activity remaining % of control (stronger effect = lower value)
Cc1cccc(N(C)C(=O)CN2C(=O)COc3ccc(S(=O)(=O)N4CCCCCC4)cc32)c1	56.8% (active)
O=[N+]([O-])c1ccccc1Nc1ccc(O)cc1	42.1% (active)
CCC(Oc1ccccc1C)C(=O)Nc1ccc(S(=O)(=O)Nc2cc(C)on2)cc1 (centres undefined)	46.2% (active)
CCc1ccccc1N1CN(Cc2ccco2)CNC1=S	inactive
COc1cccc(-c2nn(-c3ccccc3)cc2/C=C(\C#N)C(=O)NCCCn2ccnc2)c1	28.8% (active)
O=C(NCCc1ccc2c(c1)OCCO2)c1cc2ccccc2o1	42.2% (active)
N#Cc1ccc(C(=O)Nc2cccc3cccnc23)c(F)c1	inactive
O=C(Nc1ccc(F)c(Cl)c1)C1CCN(S(=O)(=O)c2cccnc2)CC1	38.1% (active)
O=C(O)c1ccc(N/N=C/c2cn(-c3ccccc3)nc2-c2cccs2)cc1	65.1% (active)
CC(Oc1ccc2ccccc2c1)C(=O)NNC(=S)NC(=O)c1ccco1 (centres undefined)	67% (active)
CC1CCN(CCCNC(=O)CN2C(=O)CSc3ccc(S(=O)(=O)N4CCCCC4)cc32)CC1	53.6% (active)
CCC(C)c1ccc(NC(=S)NCc2ccccn2)cc1 (centres undefined)	45.6% (active)
CC(C)n1c(=S)[nH]c2cc(C(F)(F)F)ccc21	59.3% (active)
O=S(=O)(Cc1cc(Cl)nc(-c2cccnc2)n1)c1ccccc1	60.6% (active)
CCOCCCN(C)C1CCN(C(=O)c2oc3ccccc3c2NC(=O)COc2cccc(C)c2)CC1	44.8% (active)
Cc1ccccc1-n1nnc2c(=O)oc3ccccc3c21	inactive
CCC(=O)Nc1nnc(S(=O)(=O)N(CC(C)C)c2ccccc2)s1	inactive
O=C1c2cccc3cccc(c23)C(=O)N1CCCCCc1n[nH]c(=S)o1	inactive
COc1ccc(S(=O)(=O)N2CCN(C(=O)NC3CCCCC3)CC2)cc1	inactive
CCNC(=O)CC1C(=O)N(c2ccc(F)cc2)C(=O)N1CCc1sccc1C (centres undefined)	inactive
COc1ccc(N2C(=O)CNC2=S)cc1	inactive
CC1CN(S(=O)(=O)c2ccc(C(=O)NN3CCN(C)CC3)cc2)CC(C)O1 (centres undefined)	inactive
Nc1cc(N2CCCCCC2)c2nonc2c1[N+](=O)[O-]	68.5% (active)
Cc1ccc(C(=O)NC2CCCC(C)C2C)cc1S(=O)(=O)N1CCCCC1 (centres undefined)	43.5% (active)
COC(=O)CN1C(C)=Nc2ccc(Br)cc2C1c1ccccc1 (centres undefined)	inactive

Structure (SMILES)	CHT activity remaining % of control (stronger effect = lower value)
CCCCCn1c(=O)[nH]c2cc(C(=O)NCCCN3CCCCC3C)ccc2c1=O (centres undefined)	35.4% (active)
Cc1ccc(CS(=O)(=O)c2ncc(Cl)c(C(=O)Nc3nnc(C)s3)n2)cc1	25.2% (active)
O=C(/C=C/c1cn(-c2ccccc2)nc1-c1ccc2c(c1)OCCO2)NCCCN1CCOCC1	26.1% (active)
CCOC(=O)N1CCN(C(=O)c2ccc(CN(c3ccc(C)c(C)c3)S(C)(=O)=O)cc2)CC1	inactive
COC(=O)c1ccccc1NC(=O)Cn1nc(C(F)(F)F)c2c1CCC2	inactive
CCCCn1c(SCC(=O)NCC2CCCO2)nc2ccc(N3CCOCC3)cc2c1=O (centres undefined)	inactive
CCCn1c2ccccc2c2cnn(CC(=O)NCCCN3CCCCC3CC)c(=O)c21 (centres undefined)	36.8% (active)
O=C(OCC(=O)c1c[nH]c2ccccc12)c1cccc(O)c1	56% (active)
CC(=O)c1ccc(Oc2cc(C)nc(-n3nc(C)cc3C)n2)cc1	inactive
FC(F)(F)c1cccc(NC(=S)Nc2cccc(Cl)c2)c1	inactive
C/C(=N\Nc1nc2ccccc2[nH]1)c1cccs1	19.1% (active)
Cc1ccc(SC(CC(=O)c2ccc(C(C)(C)C)cc2)C(=O)O)cc1 (centres undefined)	42% (active)
CN(C)c1ccc(Nc2c3c4c(cccc4n(C)c2=O)C(=O)c2ccccc2-3)cc1	42.1% (active)
O=C(C1CCN(S(=O)(=O)c2ccc(Br)s2)CC1)N1CCN(c2ccccc2)CC1	41.8% (active)
COc1cc2ccccc2cc1C(=O)Nc1ccc(S(=O)(=O)Nc2cc(C)on2)cc1	49.4% (active)
COc1ccc(OCC(=O)OCCN(C)C)cc1	11.5% (active)
CN(CCC#N)c1ncnc2scc(-c3ccccc3)c12	50.5% (active)
Cc1ccc(S(=O)(=O)/N=C(/NC(=S)Nc2c(C)n(C)n(-c3ccccc3)c2=O)c2ccccc2)cc1	39.1% (active)
CC(C)CCn1c(CN(C)Cc2ccccc2)nc2c1c(=O)n(C)c(=O)n2C	inactive
Cc1oc2cc([N+](=O)[O-])c(O)c([N+](=O)[O-])c2c1C(=O)c1ccc(Br)cc1	inactive
C/C(=N\N=C(N)N)c1ccc(Cl)cc1	12.2% (active)
CCOc1ccc(/C=C2\SC(=S)N(NC(=O)c3ccncc3)C2=O)cc1OC	69.4% (active)
CC1(C)SC2C(NC(=O)COc3ccccc3)C(=O)N2C1C(=O)O (centres undefined)	inactive
COc1ccc(-n2nnnc2CNC(=O)c2ccc3ccccc3c2)cc1	56.6% (active)
O=S(=O)(c1cccc(-c2nnc(SC(F)F)n2-c2ccccc2)c1)N1CCCCC1	inactive

Structure (SMILES)	CHT activity remaining % of control (stronger effect = lower value)
O=C(Cn1ncc2c3ccccc3n(Cc3ccccc3)c2c1=O)NCCCN1CCOCC1	32.8% (active)
CC(C)(C)NC(=O)NC(=O)CN1CCC(Cc2ccccc2)CC1	43.5% (active)
CC(NC(=O)c1ccc(N2CCNCC2)c([N+](=O)[O-])c1)C12CC3CC(CC(C3)C1)C2 (centres undefined)	52.3% (active)
CN(Cc1ccccc1)CC(O)COc1ccc(CNCc2cc3ccccc3s2)cc1 (centres undefined)	53.6% (active)
C=CCn1c(SCc2ccc(C(=O)NCCO)cc2)nc2ccccc2c1=O	inactive
Oc1c(Cl)cc(Cl)c(Cl)c1Cc1c(O)c(Cl)cc(Cl)c1Cl	10.1% (active)
Cc1ccc2c(C)c(C(=O)N3CCC(N4CCC(C(=O)NC5CC5)CC4)CC3)oc2c1	61.6% (active)
Cc1ccc(C(=O)N/C(=C/C=C/c2ccccc2)C(=O)NCc2ccco2)cc1	47.3% (active)
O=c1c2ccccc2nnn1CSc1nc2sc3c(c2c(=O)n1CC1CCCO1)CCC3 (centres undefined)	24% (active)
Cc1cc(OC(C)C(=O)Nc2ccc(S(=O)(=O)Nc3onc(C)c3C)cc2)cc(C)c1Cl (centres undefined)	57.7% (active)
CCN(CC)CCC(c1ccc2c(c1)OCO2)c1c(OC)cc(OC)c2c(-c3ccccc3)cc(=O)oc12 (centres undefined)	70.5% (active)
Cc1oc2c(F)c(F)c(F)c(F)c2c1S(=O)(=O)Nc1cccc(C(F)(F)F)c1	57.3% (active)
CC(=O)OCCOCn1cnn2c(=O)c(Br)c(C)nc12	37.2% (active)
C/C(=N/NC(=O)c1cc(Cl)ccc1O)C12CC3CC(CC(C3)C1)C2	46.3% (active)
O=C(Nc1nonc1-c1ccc(Cl)cc1)c1ccco1	68.2% (active)
Cc1ccc2nc(Nc3ccccc3)cc(C)c2c1	49.7% (active)
O=C(O/N=C(/c1ccccc1)c1ccncc1)c1ccccc1[N+](=O)[O-]	60.1% (active)
O=C(c1c(F)cccc1Cl)N1CCN(S(=O)(=O)c2ccc3c(c2)OCCCO3)CC1	inactive
CCOC(=O)N1CCN(C(=O)C2CCN(c3ncnc4c3sc3cccc(F)c34)CC2)CC1	68.8% (active)
COc1ccc(Cn2c(=O)sc3ccccc32)cc1OC	63.4% (active)
COc1ccc(/C=C2/SC(=O)N(CCCCCC(=O)Nc3ccccc3C(=O)O)C2=S)cc1	29.7% (active)
CCc1ccc2c(c1)C1(NN=C(c3ccccc3)S1)C(=O)N2 (centres undefined)	54.3% (active)
CC1CCN(C(=O)CN(c2ccc(Oc3ccccc3)cc2)S(C)(=O)=O)CC1	inactive
C/C(=N\NC(N)=S)c1cccnc1	inactive
Cc1cccc(-c2nc3ccc(C(=O)NCCN4CCN(C)CC4)cc3nc2-c2cccc(C)c2)c1	40% (active)

Structure (SMILES)	CHT activity remaining % of control (stronger effect = lower value)
CCOc1ccccc1Nc1ccc2nonc2c1[N+](=O)[O-]	33.1% (active)
CNCC(O)c1ccc(O)c(O)c1 (centres undefined)	33.7% (active)
COc1ccc(C(=O)NC(=S)NNC(=O)CCc2ccccc2)cc1	66.3% (active)
Cc1cc(NS(=O)(=O)c2ccc(NC(=O)C(C)Oc3cccc(C)c3C)cc2)nc(C)n1 (centres undefined)	13.3% (active)
O=C1/C(=C/c2ccc(F)cc2)SC(=S)N1NS(=O)(=O)c1ccccc1	71.2% (active)
COc1ccc(NC(=O)c2sc(N)nc2-c2ccccc2)cc1	53.4% (active)
COCCNc1nc(-n2nc(C)cc2C)nc2sc3c(c12)CCCC3	71.2% (active)
Cc1cccnc1NC(=O)c1cccc(S(=O)(=O)N2CCN(c3ccc(F)cc3)CC2)c1	56.9% (active)
COc1ccc(C(CNC(=O)c2cccc(NS(=O)(=O)c3ccc(C)c(F)c3)c2)N2CCCC2)cc1 (centres undefined)	38.4% (active)
CCCCOc1ccc(Cl)cc1CSc1nncn1N	inactive
CC(C(=O)NC1CCS(=O)(=O)C1)N1C(=O)/C(=C/c2ccc(Cl)cc2)SC1=S (centres undefined)	69.7% (active)
O=C(NCCCn1ccnc1)C(=O)c1cn(CC(=O)N2CCCCCC2)c2ccccc12	59.8% (active)
O=C(O)c1ccc(/C=C2\SC(=S)N(NC(=O)c3ccc(Br)cc3)C2=O)cc1	41.7% (active)
COc1nc(OC)nc(N(C)CCO)n1	inactive
COc1ccc(C(=O)NC(C)c2nccs2)cc1OC1CCN(C(C)C)CC1 (centres undefined)	22.1% (active)
CCn1c(SCCC(C)C)nnc1-c1c[nH]c2ccccc12	67.1% (active)
COc1ccc(C(=O)NC(Cc2ccc(OC(=O)c3ccc(OC)cc3)cc2)C(=O)O)cc1 (centres undefined)	18.8% (active)
Cc1c(C(=O)OC(C)C)sc(NC(=O)c2cccnc2)c1C#N	61.9% (active)
CC1CCCC(NC(=O)c2cccc(N3CCCC3=O)c2)C1C (centres undefined)	45.1% (active)
CCc1nc(C)cn1S(=O)(=O)c1cc([N+](=O)[O-])ccc1Cl	inactive
CC(C)(C)C(=O)/C(C#N)=C/c1ccc(O)cc1	68.6% (active)
CCS(=O)(=O)C1=NSC2=NC(=O)/C(=C\c3ccc(OS(=O)(=O)c4ccccc4)cc3)C(=N)N21	53.4% (active)
CCN(CC)Cc1c(C(=O)N/N=C/c2cccc(OCc3ccc(F)cc3)c2)nnn1-c1nonc1N	inactive
CCOC(=O)C1(CCOC)CCN(Cc2ccc(C(=O)OC)cc2)CC1	71% (active)
